The text below walks through data of PubChem BioAssay.

The term inhibition denotes the change of the read-out against control, counted positive when it falls.

A number with no mark means an inactive call. Rule as the data show it: active = inhibition above about 31%; inactive = the rest.

The nature of the experiment: 384-well plate pilot, post-Golgi transport modulator project, inhibition of yeast transport mutant growth (AID 636). The settings on record: absorbance 615 nm, about 18 h, stronger effect = higher value.
For the molecule `COc1ccc(C(=O)Nn2c(SCC(=O)NCC3CCCO3)nc3ccccc3c2=O)cc1` (stereo not given), the inhibition is -6.53%.
As for `COc1ccc(Cc2nnc3n2N=C(c2cc4ccccc4o2)CS3)cc1OC`, the inhibition was -7.03%.
The value for `CC1(C)OC(=O)N(c2cccnc2)C1(C)O` (stereo not given) was -5.6%; that for `O=c1/c(=C/c2ccco2)sc2nc(-c3ccccc3Br)nn12` was -6.8%.
For the molecule `CC1Cc2ccccc2N1C(=O)CSc1nc2ccccc2n1CC(=O)N1CCOCC1` (stereo not given), the inhibition was -6.13%.
The value for `Cc1oc(-c2ccccc2F)nc1CS(=O)(=O)CC(=O)N1CCCCCC1` was 1.07%; that for `O=C(NCc1cccnc1)c1ccc(Cl)c(Cl)c1` was -1.33%; that for `COc1cccc(C(=O)Nc2ccc(NC(C)=O)cn2)c1` was -5.27%.
With `CCN(C(=O)CN1CCN(c2ccccc2OC)CC1)c1c(N)n(Cc2ccccc2)c(=O)[nH]c1=O` the figure was -8%; with `CCOC(=O)n1c(SCC(=O)N(CC)CC)nc2ccccc21`, -3.51%.
Regarding `CCOC(=O)C1CCN(c2c(NC3CCCCCCC3)c(=O)c2=O)CC1`, the inhibition was 0.64%.
In the case of `CCOC(=O)NC(=O)CSc1nnnn1-c1ccc(Cl)cc1`, the inhibition is -5.2%.
With `COc1cccc(-n2c(C)nc3c(cnn3-c3ccc(Cl)cc3)c2=O)c1`, the inhibition is -4.47%.
Consider `CN(CC(O)COCc1cccs1)C1CCCCC1` (stereo not given), for which the inhibition was -3.47%.
With `O=C(O)CSc1ccc2ccccc2n1` the figure was -7.47%; with `CN(C)Cc1c(O)ccc2oc(Cc3ccccc3)cc12`, -6.67%; with `COC(=O)c1[nH]c(C)c(/C(O)=C2\C(=O)C(=O)N(CCN(C)C)C2c2ccccc2OC)c1C` (stereo not given), -6.89%.
Regarding `CC1(C)Cc2c(sc3c2c(=N)n(Cc2ccco2)c(=O)n3Cc2ccccc2)CO1`, the inhibition is -1.82%.
The value for `CCn1nnnc1SCC(=O)N1CCOCC1` was -4.53%; that for `CN(C)c1ccc(C=Nc2ccc(N(C)C)cc2)cc1` was -6.22%.
With `CCCC(=O)Nc1ccc(OCC(=O)OC)cc1` the figure was -3.95%.
With `CCn1cc(C(=O)NCCN(C)CCc2ccccc2)c(=O)c2cc(S(=O)(=O)N(C)C)ccc21` the figure was -1.73%; with `COc1cccc(-c2cc(C(=O)N3CCCc4ccccc43)no2)c1`, -6.49%.
For the molecule `O=C(Cn1c(NCCO)nc2ccccc21)c1ccccc1`, the inhibition is -2.16%.
With `CCOC(=O)N1CCC(N2C(=O)c3ccccc3C2Nc2cccnc2)CC1` (stereo not given) the figure was -2.05%.
The value for `CCCCCCNS(=O)(=O)c1ccc(Cl)s1` was -4.4%.
With `COC(=O)c1cc(=O)n2c(-c3ccc(OC)cc3)csc2n1`, the inhibition is -4.8%.
As for `COC(=O)/C=c1/s/c(=C(/C#N)C(=O)N2CCOCC2)n(-c2ccccc2)c1=O`, the inhibition was -7.4%.
With `CCOc1ccc2[nH]cc(C(=O)N3CCN(CC)CC3)c(=O)c2c1` the figure was 2.67%.
The value for `CCCCN(CCCNC(=O)C1CCN(S(=O)(=O)CC)CC1)c1ccccc1` was -2.89%; that for `COc1ccc(-c2nnn(CCc3nn[nH]n3)n2)cc1OC` was -3.6%; that for `CCCCC(=NCCO)C1=C(O)C(C(=O)OC)C(C)(C)CC1=O` (stereo not given) was -3.68%.
With `COC1CCCCC1NS(=O)(=O)c1ccccc1` (stereo not given) the figure was -3.59%; with `Nc1c(N2CCCCC2)c(=O)[nH]c(=O)n1-c1ccccc1`, -2.86%; with `O=C(CN1C(=O)CCSc2ccccc21)Nc1ccc2c(c1)OCO2`, -2.5%.
Take `Cc1cc(C)c2oc(=O)cc(CN3CCOCC3)c2c1`: the inhibition was -6.93%.
For the molecule `OCc1nc2ccccc2n1CCCOc1ccccc1`, the inhibition was -0.13%.
With `CC(C)(C)c1ccc2c(c1)OCC(C(=O)O)O2` (stereo not given) the figure was 0.55%.
As to `O=C1C2C3C=CC(C3=C3CCCCC3)C2C(=O)N1c1ccccc1` (stereo not given), the inhibition is -3.12%.
The value for `CCCN1C(=O)c2cc(C(=O)O)ccc2C1O` (stereo not given) was -1.07%.
